Among the test systems are HCT-15 colon; HT29 colon; SNB-75 CNS; SNB-19 CNS; U251 CNS; PC-3 prostate; SK-MEL-5 melanoma; UACC-62 melanoma; LOX IMVI melanoma; SK-MEL-28 melanoma; SK-MEL-2 melanoma; EKVX NSCLC; SN12C renal; UO-31 renal; TK-10 renal; ACHN renal; CAKI-1 renal; A498 renal; CCRF-CEM leukemia; MOLT-4 leukemia.
Assay in all cases: NCI-60 one-dose screen, 48 h (100 = growth as untreated, 0 = no growth, -100 = all killed)
What all share (conditions): 10 µM unless noted

SMILES strings stand for the structures. Compounds without any hit were thinned out: in the full panel of roughly 83,000, 20% have a hit.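 Assay: single dose, 48 h. Readout: percent growth (0 = no net growth; negative = cell death). Active: <10.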 Unmarked numbers belong to inactive results. The source made the active and inactive calls.

`COc1ccc2cc(C3=CC(=O)CCC3)ccc2c1`: the growth is 99.2% in the assay with HCT-15 colon; 86.7% in the assay with HT29 colon; 95.1% in the assay on SNB-75 CNS; 92.1% in the assay on SNB-19 CNS; 102% in the assay with U251 CNS; 91.3% in the assay on PC-3 prostate. For the same compound, the growth in the assay with SK-MEL-5 melanoma is 94.3%; with UACC-62 melanoma, 77.1%; in the assay with LOX IMVI melanoma it was 91.1%; with SK-MEL-28 melanoma it was 115%; with SK-MEL-2 melanoma, 92.7%; with EKVX NSCLC it was 99.1%. Besides, the growth in the assay on SN12C renal is 97.2%; in the assay with UO-31 renal, 92.4%; with TK-10 renal, 100%; in the assay with ACHN renal, 107%; in the assay on CAKI-1 renal, 102%; in the assay with A498 renal, -87.9% (active). Moreover, the growth with CCRF-CEM leukemia was 90.9%; with MOLT-4 leukemia, 92.9%.
Consider `Oc1ccc(/C=N/Nc2nc3ccccc3s2)c(O)c1`, for which the growth is 30.9% in the assay with HCT-15 colon; 67.3% in the assay on HT29 colon; 28.5% in the assay with SNB-75 CNS; 52.5% with SNB-19 CNS; 25.4% with U251 CNS; 32.5% in the assay with PC-3 prostate. In addition, the growth in the assay with SK-MEL-5 melanoma was 40.8%; in the assay on UACC-62 melanoma, 35.8%; in the assay with LOX IMVI melanoma, 21.3%; in the assay on SK-MEL-28 melanoma it was 50.7%; with SK-MEL-2 melanoma, 24%; in the assay with EKVX NSCLC, 43.2%. Further, the growth in the assay on SN12C renal is 49.9%; in the assay on UO-31 renal, 10.2%; in the assay with TK-10 renal, 22.9%; with ACHN renal, 23.2%; with CAKI-1 renal, 12.3%; with A498 renal it was 77.9%. Besides, the growth in the assay on CCRF-CEM leukemia is 27.1%; in the assay on MOLT-4 leukemia, 18.8%.
As for `O=C(/C=C(\Nc1ccccc1)c1ccccc1)c1cn(-c2ccc([N+](=O)[O-])cc2)nn1`, the growth in the assay with HCT-15 colon is 84.7%; in the assay with HT29 colon, 96.9%; in the assay with SNB-75 CNS, 91.8%; with SNB-19 CNS it was 97.6%; in the assay with U251 CNS, 87.5%; with PC-3 prostate, 80.1%. For the same compound, the growth is 97.1% in the assay with SK-MEL-5 melanoma; 84.9% with UACC-62 melanoma; 88.5% in the assay with LOX IMVI melanoma; 83.7% in the assay with SK-MEL-28 melanoma; 5.29% (active) in the assay with SK-MEL-2 melanoma; 100% with EKVX NSCLC. Moreover, the growth with SN12C renal is 104%; in the assay with UO-31 renal, 69%; in the assay with TK-10 renal it was 118%; in the assay with ACHN renal, 94.6%; in the assay with CAKI-1 renal, 108%; in the assay on A498 renal, 96.2%. Also, the results for the growth with CCRF-CEM leukemia and in the assay with MOLT-4 leukemia were 71.4% and 64.3%, respectively.
`CC(C)=CCCC(C)c1ccc(C)c2c1OCN(CC1CCNCC1)C2` (stereo not given): the growth is 39.8% in the assay on HCT-15 colon; -68.5% (active) in the assay with HT29 colon; 89.3% in the assay on SNB-75 CNS; 78.2% in the assay on SNB-19 CNS; -2.5% (active) in the assay with U251 CNS; 59.4% with PC-3 prostate. Besides, the growth in the assay on SK-MEL-5 melanoma was 42.2%; with UACC-62 melanoma, 63.5%; in the assay on LOX IMVI melanoma it was -70.5% (active); in the assay on SK-MEL-28 melanoma, 92.5%; in the assay with SK-MEL-2 melanoma, 96.3%; in the assay on EKVX NSCLC, 93%. Besides, the growth with SN12C renal was 76.7%; in the assay on UO-31 renal it was 60.5%; in the assay with TK-10 renal it was 86%; in the assay on ACHN renal it was 92.9%; with CAKI-1 renal, 80.2%; in the assay with A498 renal, 75.6%. For the same compound, the figures for the growth with CCRF-CEM leukemia and in the assay with MOLT-4 leukemia were 26.7% and 34.1%, respectively.
As to `COC(=O)N/N=C/c1coc2ccc(Cl)cc2c1=O`, the growth was 97% in the assay on HCT-15 colon; 95.4% in the assay on HT29 colon; 80.5% in the assay with SNB-75 CNS; 98.4% in the assay on SNB-19 CNS; 96.7% with U251 CNS; 74% with PC-3 prostate. The growth with SK-MEL-5 melanoma is 106%; in the assay with UACC-62 melanoma, 93.9%; with LOX IMVI melanoma, 86.7%; in the assay with SK-MEL-28 melanoma, 100%; in the assay with SK-MEL-2 melanoma, 68.5%; in the assay with EKVX NSCLC, 85.4%. Also, the growth is 88.1% in the assay with SN12C renal; 84.1% with UO-31 renal; 120% in the assay on TK-10 renal; 91.6% with ACHN renal; 81.8% in the assay on CAKI-1 renal; 111% in the assay with A498 renal. The growth was 90.7% with CCRF-CEM leukemia and 84.2% with MOLT-4 leukemia.
On to `COC(=O)C1=CCC(n2cnc3c(N)ncnc32)O1` (stereo not given), for which the growth was 109% in the assay with HCT-15 colon; 103% with HT29 colon; 98.1% with SNB-75 CNS; 104% with SNB-19 CNS; 104% in the assay on U251 CNS; 98% in the assay with PC-3 prostate. For the same compound, the growth was 104% in the assay with SK-MEL-5 melanoma; 92.8% with UACC-62 melanoma; 96.4% with LOX IMVI melanoma; 115% in the assay with SK-MEL-28 melanoma; 94.5% in the assay on SK-MEL-2 melanoma; 101% in the assay on EKVX NSCLC. In addition, the growth is 103% in the assay with SN12C renal; 91.5% in the assay with UO-31 renal; 104% in the assay with TK-10 renal; 110% in the assay with ACHN renal; 75.1% with CAKI-1 renal; 116% in the assay on A498 renal. In addition, the results for the growth in the assay on CCRF-CEM leukemia and in the assay with MOLT-4 leukemia were 98.8% and 91.3%, respectively.
`C[C@]12CCC(=O)C=C1CC[C@H]1[C@@H]3C[C@@H](O)[C@](O)(C(=O)CO)[C@@]3(C)C[C@H](O)[C@@]12F`: the growth with HCT-15 colon was 102%; in the assay on HT29 colon, 103%; in the assay with SNB-75 CNS, 108%; in the assay on SNB-19 CNS, 99.9%; in the assay with U251 CNS it was 109%; in the assay on PC-3 prostate, 95.3%. Further, the growth was 101% in the assay on SK-MEL-5 melanoma; 98% with UACC-62 melanoma; 96% in the assay on LOX IMVI melanoma; 107% in the assay on SK-MEL-28 melanoma; 109% in the assay with SK-MEL-2 melanoma; 88.4% in the assay on EKVX NSCLC. Moreover, the growth in the assay with SN12C renal was 82.9%; in the assay on UO-31 renal it was 74.1%; in the assay on TK-10 renal it was 104%; with ACHN renal, 104%; in the assay with CAKI-1 renal, 78.5%; with A498 renal it was 97.2%. The growth with CCRF-CEM leukemia was 97.1%; with MOLT-4 leukemia, 84.1%.
Regarding `CCC(=O)Nc1cc2c(cc1Cl)-c1ccccc1C2`, the growth with HCT-15 colon is 94.9%; in the assay with HT29 colon, 114%; in the assay on SNB-75 CNS it was 83.1%; in the assay with SNB-19 CNS, 101%; in the assay on U251 CNS, 96.4%; in the assay on PC-3 prostate, 80.5%. Moreover, the growth with SK-MEL-5 melanoma is 93.5%; with UACC-62 melanoma, 84.8%; in the assay on LOX IMVI melanoma, 88.2%; in the assay with SK-MEL-28 melanoma it was 122%; with SK-MEL-2 melanoma, 97.5%; with EKVX NSCLC, 57.1%. Also, the growth with SN12C renal is 68.7%; in the assay with UO-31 renal, 42.5%; with TK-10 renal it was 110%; in the assay on ACHN renal it was 87.1%; in the assay on CAKI-1 renal, 83.6%; with A498 renal, 83.6%. Moreover, the growth is 72.3% with CCRF-CEM leukemia and 82.1% in the assay with MOLT-4 leukemia.
